Reference: ChEMBL document CHEMBL3433997, “St. Jude Leishmania screening dataset” (2016)

Assays:
Assay type in all cases: functional
[1] = target: Solute carrier family 2, facilitated glucose transporter member 1 (Homo sapiens) (UniProt P11166); assay: ST_JUDE_LEISH: Cytotoxicity at 2uM final concentration against transgenic Leishmania Mexicana promastigotes LmGLUT1 that are glucose transport deficient and complemented with the human glucose transporter GLUT1. Activity is measured by DNA content using SYBR green in vitro
[2] = target: Hexose transporter 1 (Plasmodium falciparum) (UniProt O97467); assay: ST_JUDE_LEISH: Cytotoxicity at 2uM final concentration against transgenic Leishmania Mexicana promastigotes LmPfHT that are glucose transport deficient and complemented with the Plasmodium falciparum hexose transporter. Activity is measured by DNA content using SYBR green in vitro
[3] = target: Glucose transporter (Leishmania mexicana) (UniProt O61059); assay: ST_JUDE_LEISH: Cytotoxicity at 2uM final concentration against transgenic Leishmania Mexicana promastigotes LmGT2 that are glucose transport deficient and complemented with the L. Mexicana glucose transporter 2. Activity is measured by DNA content using SYBR green in vitro

Solute carrier family 2, facilitated glucose transporter member 1 (Homo sapiens), sequence (P11166 whole entry): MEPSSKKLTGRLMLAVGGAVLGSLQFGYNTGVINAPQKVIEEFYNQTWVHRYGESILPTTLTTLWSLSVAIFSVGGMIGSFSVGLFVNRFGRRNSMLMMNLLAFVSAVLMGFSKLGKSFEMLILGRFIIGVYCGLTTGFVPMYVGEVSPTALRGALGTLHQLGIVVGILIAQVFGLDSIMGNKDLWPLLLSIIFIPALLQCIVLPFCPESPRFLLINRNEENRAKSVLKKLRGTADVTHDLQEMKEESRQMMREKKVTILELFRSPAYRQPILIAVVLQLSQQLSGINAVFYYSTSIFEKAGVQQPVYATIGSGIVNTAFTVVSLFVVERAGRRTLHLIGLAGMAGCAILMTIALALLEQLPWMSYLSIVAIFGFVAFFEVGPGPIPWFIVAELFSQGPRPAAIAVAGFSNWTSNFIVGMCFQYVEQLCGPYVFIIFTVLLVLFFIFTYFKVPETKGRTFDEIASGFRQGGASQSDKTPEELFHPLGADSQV

Row | SMILES | inhibition [1] | inhibition [2] | inhibition [3]
1 | CCOC(=O)NC1=NC(=N)N(OCCCOc2cc(Cl)c(Cl)cc2Cl)C(C)(C)N1 | -0.21% | -0.15% | 1.91%
2 | COCCNCc1ccc(-c2cccc(CNC3CCN(Cc4ccccc4)CC3)c2)cc1 | 4% | 3.16% | 4.77%
3 | Cc1cc(NCCC(=O)Nc2ccccc2)nc(NCC2CCCCC2)n1 | 5.97% | 3.39% | 3.6%
4 | NCC1CCCN1Cc1cccc(-c2cccc(-c3nc4cc(F)ccc4[nH]3)c2)c1 (centres undefined) | 0.19% | 0.88% | 1.02%
5 | CC(C)(C)NC(=O)c1ccc(Oc2ccc(OC(F)(F)F)cc2)c(NC(=O)C(C)(C)C)c1 | -3.08% | -1.32% | -2.26%
6 | CCCN1CCN(Cc2ccc(-c3ccc(-c4nc5ccccc5[nH]4)s3)cc2)CC1 | -0.29% | 2.1% | 1.19%
7 | Cc1cnc(Nc2cccnc2)nc1Nc1ccccc1C(=O)NC(C)C | 1.01% | 1.12% | 2.25%
8 | CC(C)C[C@H](NC(=O)c1ccc(OCCN2CCOCC2)cc1)C(=O)N[C@H](/C=N/N1CC(=O)NC1=O)CCc1ccccc1 | 3.3% | 4.15% | 2.88%
9 | Cc1cc(OCCCn2ccnc2)ccc1-c1csc(/N=C(\N)NCc2ccccc2)n1 | 8.57% | 5.79% | 6.56%
10 | COc1cc(C(=O)N2CCOC(CCN3CCC[C@H]3C(=O)Nc3ccccc3)(c3ccc(Cl)c(Cl)c3)C2)cc(OC)c1OC (some centres undefined) | 6.58% | 5.14% | 2.89%
11 | CCn1ncc2c(NC3CCOCC3)c(CNC(=O)c3ccnn3C)c(C)nc21 | 3.11% | 2.89% | 0.31%
12 | CC(C)(C)C(Cn1ccnc1)NCc1c[nH]nc1-c1ccc(-c2ccccc2)cc1 (centres undefined) | 11.2% | 16.9% | 11.5%
13 | COc1cc(CN/C(=N/c2ccc(-c3ccccc3)cc2)Nc2ccc(C#N)cc2O)cc(OC)c1 | 1.7% | 0.59% | 0.77%
14 | Cc1ccc(O)c(-c2cc(C(=O)Nc3ccc(S(=O)(=O)N4CCCCC4)cc3)[nH]n2)c1 | 3.32% | 1.22% | 1.19%
15 | N#Cc1ccccc1N1CCN(C2CCC(NC(=O)c3n[nH]c4cc(C(F)(F)F)ccc34)CC2)CC1 (centres undefined) | 2.94% | 1.88% | 0.43%
16 | Cc1cc(Nc2cccc(C(F)(F)F)c2)nc(NCc2ccccc2)n1 | 29.6% | 42.8% | 10.1%
17 | Brc1ccc(Nc2nc(NCc3ccccc3)c3ccccc3n2)cc1 | 22.6% | 16.5% | 6.03%

Row | SMILES | inhibition [1] | inhibition [2] | inhibition [3]
18 | COc1ccccc1CN1CCC(NC(=O)c2ccc(-c3cccc(C(F)(F)F)c3)s2)CC1 | 3.7% | 4.38% | -4.28%
19 | NC(=O)c1sc(-n2cnc3ccc(C(=O)NCCN4CCOCC4)cc32)cc1OCc1ccccc1C(F)(F)F | 0.72% | -0.6% | -0.32%
20 | CCOc1cc(Cc2cnc(N)nc2N)cc(OC)c1OC | -1.63% | -0.5% | -0.04%
21 | O=C(Nc1ccc(Cl)cc1)N(CC1CC2CCC(C1)N2Cc1ccc(C(F)(F)F)cc1)c1ccc(N2CCOCC2)c(F)c1 (centres undefined) | 6.73% | 5.58% | 8.78%
22 | OC1(C(F)(F)F)CC(c2ccccc2)=NN1c1nncc(-c2ccccc2)n1 (centres undefined) | 0.8% | 0.53% | 1.18%
23 | Cc1cc(-c2cc3nc4c(c(O)n3n2)CCCC4)c(C)o1 | 4.05% | 8.94% | 6.14%
24 | COc1cccc(C(=O)NC(NC(=S)Nc2ccc(OC)cc2[N+](=O)[O-])C(Cl)(Cl)Cl)c1 (centres undefined) | -1.36% | 0.44% | -2.26%
25 | COc1ccccc1C1CCN(CCCCNC(=O)c2ccc(/C=C/c3cc(Cl)cc(Cl)c3)cc2)CC1 | 2.68% | 2.81% | 1.77%
26 | COc1ccc(-c2cccc(NC(=O)c3ccc(Cl)cc3)c2)cc1CN1CCC(O)CC1 | 5.4% | 0.09% | 1.8%
27 | CN(C)c1cccc2c1nc(-c1ccco1)n2CCNCc1ccccc1 | -0.08% | 1.58% | -0.13%
28 | Cc1c(-c2ccc(C(=O)NC3CC(C)(C)NC(C)(C)C3)cc2)[nH]c2cc(Cl)c(Cl)cc12 | 10.9% | 8.08% | 13.8%
29 | NCC(=O)NC12CC3CC(CC(C3)C1)C2 | 1.01% | 2.25% | 1.66%
30 | Cc1ccccc1C1CCN(C2CCC(NC(=O)/C=C/c3ccc(F)cc3)CC2)CC1 (centres undefined) | -1.42% | -0.14% | 0.53%
31 | CCN(CC)CCn1c(=N)n(CC(O)c2ccc(Cl)c(Cl)c2)c2ccccc21 (centres undefined) | 7.87% | 5.43% | 12.9%
32 | COc1ccc(NC(=O)[C@H](Cc2ccccc2)Nc2cc(C)nc(NCCc3cccs3)n2)cc1 | 2.27% | 2.32% | -0.24%
33 | CCN(CCNC(=O)Nc1cc(C(F)(F)F)cc(C(F)(F)F)c1)c1cccc(C)c1 | 5.44% | 4.69% | 5.45%
